# According to article PMC5540273 (PLoS ONE, 2017):
# System: CLK4
# 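Note: kd values determined as follow-up on hits from a single-replicate KINOMEscan panel screen.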
row,Structure (SMILES),Kd
1,COc1ccc(CSc2nnc(-c3ccc4ncsc4c3)o2)cc1C(F)(F)F,1100 nM
2,COc1ccc(CSc2nnc(-c3ccc4nccn4c3)o2)cc1C(F)(F)F,130 nM
3,CNc1cc(-c2ccc3c(N)n[nH]c3c2)nc(N)n1 [GSK2224810],140 nM
4,COc1ccc(CSc2nnc(-c3ccc4c(c3)CCO4)o2)cc1,1300 nM

# System: CSF1R
row,Structure (SMILES),Kd
1,Cc1ccc(NC(=O)Nc2ccc(Cl)cc2)cc1-c1ccc(C(=O)Nc2ccncc2)cc1 [GSK1398472],6700 nM
2,COc1cccc(NC(=O)Nc2ccc(C)c(-c3ccc(C(=O)Nc4ccncc4)cc3)c2)c1 [GSK1398474],3300 nM
3,Cc1ccc(NC(=O)c2ccc(Cl)cc2)cc1-c1ccc(C(=O)Nc2ccncc2)cc1 [GSK1398467],880 nM
4,Cc1ccc(NC(=O)Nc2ccccc2F)cc1-c1ccc(C(=O)Nc2ccncc2)cc1 [GSK1398477],2600 nM
5,Cc1ccc(NC(=O)Nc2ccccc2)cc1-c1ccc(C(=O)Nc2ccncc2)cc1 [GSK1398471],3300 nM

# System: CSNK1A1
row,Structure (SMILES),Kd
1,Fc1ccc(-c2nc[nH]c2-c2ccncc2)cc1 [SB-217360],87 nM
2,Fc1ccc(-c2nc3n(c2-c2ccncc2)CCS3)cc1 [GI98581],260 nM
3,Nc1nccc(-c2c(-c3ccc(F)cc3)ncn2C2CCN(Cc3ccccc3)CC2)n1 [SB-219980],41 nM

# System: CSNK1D
row,Structure (SMILES),Kd
1,Fc1ccc(-c2nc[nH]c2-c2ccncc2)cc1 [SB-217360],41 nM
2,Cc1nccc(-c2c(-c3ccc(F)cc3)ncn2CCCN2CCOCC2)n1.Cl [SB-282975],75 nM
3,Fc1ccc(-c2nc3n(c2-c2ccncc2)CCS3)cc1 [GI98581],83 nM
4,CCCCc1nn2ncccc2c1-c1ccnc(NC2CC2)n1 [GW684374],480 nM
5,Fc1ccc(-c2nn3cccc(F)c3c2-c2ccncc2)cc1 [GW475620],77 nM
6,Cc1cccc2c(-c3ccncn3)c(-c3ccc(F)cc3)nn12 [GW515532],1200 nM
7,COC(=O)C(NC(=O)NC1CCN(c2ccnc(Nc3ccc(F)cc3)n2)C1)c1ccccc1 (stereo not shown) [GSK1379712],> 10000 nM
8,Nc1nccc(-c2c(-c3ccc(F)cc3)ncn2C2CCN(Cc3ccccc3)CC2)n1 [SB-219980],7.5 nM

# System: CSNK1E
row,Structure (SMILES),Kd
1,Fc1ccc(-c2nc[nH]c2-c2ccncc2)cc1 [SB-217360],140 nM
2,Cc1nccc(-c2c(-c3ccc(F)cc3)ncn2CCCN2CCOCC2)n1.Cl [SB-282975],460 nM
3,Fc1ccc(-c2nc3n(c2-c2ccncc2)CCS3)cc1 [GI98581],180 nM
4,CCCCc1nn2ncccc2c1-c1ccnc(NC2CC2)n1 [GW684374],2900 nM
5,Fc1ccc(-c2nn3cccc(F)c3c2-c2ccncc2)cc1 [GW475620],220 nM
6,CC(=O)c1c(C)c2cnc(Nc3ccc(N4CCNCC4)cn3)nc2n(C2CCCC2)c1=O,> 10000 nM
7,Cc1cccc2c(-c3ccncn3)c(-c3ccc(F)cc3)nn12 [GW515532],3400 nM
8,Nc1nccc(-c2c(-c3ccc(F)cc3)ncn2C2CCN(Cc3ccccc3)CC2)n1 [SB-219980],24 nM

# System: CSNK1G3
row,Structure (SMILES),Kd
1,CNCc1ccc2nc(NC(=O)c3ccc(C(C)(C)C)cc3)cn2c1,> 10000 nM
2,O=C1NC(=O)C(c2ccc(Cl)cc2)=C1Nc1cccc(Cl)c1 [SB-317651],> 10000 nM
3,Cc1cccc2c(-c3ccncn3)c(-c3ccc(F)cc3)nn12 [GW515532],> 10000 nM
